Test results reported in PubChem BioAssay AID1456 (Vanderbilt High Throughput Screening Facility, 2008).
Among all 190,000 compounds or so, about 4,100 (2.2%) were called active. The list comes from a sample in which actives are over-represented; it also holds similar structures and randomly drawn compounds. Unmarked numbers belong to inactive results.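 Rule for the calls: active = thallium flux slope and its plate-corrected score both differing from the plate sample mean at a set confidence after two filtering rounds, in either direction; inactive = the rest.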

Biological target: Solute carrier family 12 member 5 (Homo sapiens) (UniProt Q9H2X9)
Assay: modulation of human KCC2 ion transport – cell-based, HEK293 KCC2, FluoZin-2 fluorescence, MLSMR, primary screen (AID 1456);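 for B-score of Tl+ flux slope (higher = more flux/activation; lower = inhibition): slope of fluorescence scaled to starting intensity during 10 to 20 s after thallium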
Conditions: KCC2 cells, thallium flux FluoZin-2 fluorescence; at 10 µM

Sequence of Solute carrier family 12 member 5 (Homo sapiens) (Q9H2X9 whole entry, looked up): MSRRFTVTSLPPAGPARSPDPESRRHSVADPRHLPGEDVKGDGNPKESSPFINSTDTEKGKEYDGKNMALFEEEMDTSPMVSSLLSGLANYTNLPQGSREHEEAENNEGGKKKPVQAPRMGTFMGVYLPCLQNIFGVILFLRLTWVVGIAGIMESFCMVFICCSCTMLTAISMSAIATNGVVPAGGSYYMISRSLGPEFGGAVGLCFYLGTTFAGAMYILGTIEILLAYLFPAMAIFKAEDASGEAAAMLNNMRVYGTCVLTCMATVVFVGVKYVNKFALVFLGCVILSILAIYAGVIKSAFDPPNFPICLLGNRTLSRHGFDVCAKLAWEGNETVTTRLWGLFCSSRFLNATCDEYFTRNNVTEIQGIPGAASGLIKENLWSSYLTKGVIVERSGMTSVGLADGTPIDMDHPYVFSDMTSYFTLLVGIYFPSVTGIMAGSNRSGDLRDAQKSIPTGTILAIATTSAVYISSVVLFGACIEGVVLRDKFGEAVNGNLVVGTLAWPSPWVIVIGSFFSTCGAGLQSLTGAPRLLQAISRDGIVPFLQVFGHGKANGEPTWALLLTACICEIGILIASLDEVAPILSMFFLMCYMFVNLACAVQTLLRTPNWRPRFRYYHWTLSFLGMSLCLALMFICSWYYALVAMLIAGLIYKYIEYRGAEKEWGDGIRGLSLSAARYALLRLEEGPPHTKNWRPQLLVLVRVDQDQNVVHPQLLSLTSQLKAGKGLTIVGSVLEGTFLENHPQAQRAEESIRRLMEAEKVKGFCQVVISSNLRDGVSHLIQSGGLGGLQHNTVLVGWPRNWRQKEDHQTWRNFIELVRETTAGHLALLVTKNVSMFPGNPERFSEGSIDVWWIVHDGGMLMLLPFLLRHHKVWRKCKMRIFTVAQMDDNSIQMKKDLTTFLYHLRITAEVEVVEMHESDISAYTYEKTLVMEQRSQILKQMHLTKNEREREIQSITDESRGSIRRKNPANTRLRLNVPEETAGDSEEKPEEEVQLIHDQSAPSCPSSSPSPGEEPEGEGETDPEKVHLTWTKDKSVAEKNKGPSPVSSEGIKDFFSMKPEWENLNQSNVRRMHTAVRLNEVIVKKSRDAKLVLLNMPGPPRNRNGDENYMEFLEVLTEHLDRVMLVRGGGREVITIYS

SMILES	B-score of Tl+ flux slope (higher = more flux/activation; lower = inhibition)
C[C@@H](C(=O)Nc1ccc2ccccc2c1)[C@@H]1C[C@@]1(C)[C@@H](NC(=O)c1cccnc1)c1ccccc1	-2.53 (active)
C/C(=N/NC(=S)Nc1ccccc1)c1ccc2c(c1)OCO2	17.1 (active)
O=C(NN=C1CCC(=NNC(=O)c2cccnc2)CC1)c1cccnc1	0.0392
CC(C)c1ccc2c(c1)c(SC(C)(C)C)c(CC(C)(C)C(=O)O)n2Cc1ccc(Cl)cc1	6.52 (active)
O=C(COc1ccccc1)N1CCc2ccccc2C1	0.0757
COCc1cc(=O)oc2cc(NS(=O)(=O)c3ccc(C)cc3)ccc12	0.0356
CC(=O)c1c(C)[nH]c(=S)c(C#N)c1-c1ccc(F)cc1	0.0246
O=C(Nc1ccc(Br)cn1)c1ccc([N+](=O)[O-])o1	0.106
COc1ccc(N2C(=O)c3ccccc3NC2c2ccc(OC)c(CN3CCOCC3)c2)cc1 (configuration not stated)	-0.152
C=CCC1(C#N)C(=S)NC(C)=C(C(=O)OCC)C1c1ccccc1 (configuration not stated)	-0.00243
COc1ccc(/C=N/NS(=O)(=O)c2ccc(NC(C)=O)cc2)cc1	0.538
COc1ccc(Cl)cc1S(=O)(=O)N1CCC(O)(c2ccc(Cl)cc2)CC1	-0.0293
O=C(Nc1cc(C(F)(F)F)ccc1Cl)C(=O)N1CCCCC1	0.245
COc1cccc(CNC(=O)Cc2csc(Nc3nc(=S)[nH]c4ccccc34)n2)c1	16.7 (active)
COc1cc(/C=C2/C(=O)NN(c3ccc(F)cc3)C2=O)cc([N+](=O)[O-])c1O	-2.31
O=C1c2ccccc2NC(c2ccc(-c3cccc(Cl)c3)o2)N1O (configuration not stated)	35 (active)
Cc1ccc(NC(=O)Nc2cc(-c3ccccc3)nn2C)cc1Cl	0.308
Cc1ccc(Nc2nnc(SCC(=O)c3cc4ccccc4o3)s2)cc1C	-8.65 (active)
C=CCNC(=O)CSc1nc2scc(-c3ccco3)c2c(=O)n1CC=C	-0.677
COc1ccc(-n2c(=S)[nH]c3sc4c(c3c2=O)CCc2ccccc2-4)cc1	11.6 (active)
O=C(CCl)Nc1cccc(CP(=O)(c2ccccc2)c2ccccc2)c1	-0.0445
O=C(Nc1nnc(C2CC2)s1)C1=NN(C2CCS(=O)(=O)C2)C(=O)CC1 (configuration not stated)	0.0275
CSC1=NCCN1C(=O)Cc1cccc2ccccc12	0.183
Nc1nnnn1/N=C/c1cc([N+](=O)[O-])ccc1O	-0.19
COC(=O)c1nc2ccccc2s1	-0.0154
CC(=O)Nc1ccc(/C=C/C(=O)c2ccccc2)cc1	-1.42

SMILES	B-score of Tl+ flux slope (higher = more flux/activation; lower = inhibition)
c1ccc2[nH]c(-c3nc4ccccc4[nH]3)nc2c1	0.179
O=C(NCc1cccnc1)c1nc(-c2cccs2)no1	0.407
O=C(CN1C(=O)/C(=C/c2ccccc2F)Sc2ccccc21)NCc1cccnc1	-1.86
CC(C)OP(=O)(OC(C)C)C(Nc1ccccc1)c1cccc([N+](=O)[O-])c1 (configuration not stated)	-1.5
Cc1cc2[nH]ncc2cc1NC(=S)NC(=O)c1ccccc1	0.179
O=C(Cn1nnc(N2CCCCC2)n1)c1ccc(Cl)c(Cl)c1	-0.13
CCn1c(CSCc2c(Cl)cccc2Cl)n[nH]c1=S	-0.136
Cc1ccc(S(=O)(=O)N2CCN(C(=O)COC(=O)c3c(C)noc3C)CC2)c(C)c1	0.177
CC(=O)Nc1ccc(C(=O)/C=C/c2ccc[nH]2)cc1	0.0206
COc1cccc(NC(=S)NCc2ccccn2)c1	-0.247
COc1ccc(NC(=O)C2=NNC(=O)CC2)cc1S(=O)(=O)N1CCCCC1	1.01
CN1CCN(c2ccc(CNS(=O)(=O)c3cccc(F)c3)cc2)CC1	-0.58
CC(C)CN(CC(C)C)CC(O)CN(c1ccccc1)S(=O)(=O)c1ccccc1[N+](=O)[O-] (configuration not stated)	-2.39
Cc1ccc(/C=N/NC(=O)CNC(=O)COc2ccccc2)o1	1.42
COc1ccc(-c2nn(C)c(=O)c3ccccc23)cc1CNC(=O)C1CCCCC1	-0.0309
COC(=O)c1sc(NC(=S)NC(=O)c2ccc(C)cc2)nc1C	33.9 (active)
O=C(Nc1ccc2oc(-c3ccccc3F)nc2c1)c1ccco1	-4.45 (active)
Cc1n[nH]c(=S)n1/N=C/c1ccc(Br)o1	-0.354
CCC(C)NC(=O)C1c2ccccc2Oc2ccccc21 (configuration not stated)	0.329
CC(C)CNC(=S)NC(=O)c1ccc(Cl)cc1	33 (active)
COc1ccc(CCNC(=O)c2ccco2)cc1	0.796
Cc1ccc(-c2nc3ccccc3[nH]c2=O)cc1	0.871
O=S(=O)(Nc1n[nH]c(C(F)(F)F)n1)c1ccccc1	-2.65
COCCCNC(=O)CSc1nc2ccc(N3CCOCC3)cc2c(=O)n1CCc1ccccc1	2.34
CCn1c(=O)cc(O)c2ccccc21	0.265
O=C(COC(=O)c1ccccc1SCC(=O)NC1CCCCC1)NC1CCCCC1	0.427

SMILES	B-score of Tl+ flux slope (higher = more flux/activation; lower = inhibition)
COC(=O)C1=C(N)Oc2cc(C)[nH]c(=O)c2C1c1ccc(Cl)cc1 (configuration not stated)	-2.12
O=C(CSc1nnc(-c2cccs2)n1-c1ccccc1)N1CCN(C(=O)c2ccco2)CC1	0.0437
O=C(Nc1ccc(S(=O)(=O)N2CCOCC2)cc1)c1ccc2ncsc2c1	0.51
Cc1nc(SCc2ccc(F)cc2)c([N+](=O)[O-])[nH]1	-4.77 (active)
S=c1[nH]nc(-c2ccco2)n1/N=C/c1ccc(Br)s1	12.6 (active)
Oc1ccc(N=Nc2nccs2)c(O)c1	0.824
CCOc1ccc(NC(=O)C2CCCN(C(=O)Nc3ccccc3)C2)cc1 (configuration not stated)	-0.0798
Cc1ccc(Oc2cnn(-c3ccccc3)c(=O)c2Br)cc1	-2.71
COc1ccc(S(=O)(=O)Nc2ccc(O)c(Sc3nc4ccccc4s3)c2)cc1	-1.09
COc1ccc(Oc2c(Cl)cnn(-c3ccccc3)c2=O)cc1	-3.99 (active)
O=C(C1CCN(c2nnc(-n3cccc3)s2)CC1)N1CCc2ccccc2C1	-3.67 (active)
C/C(CC(C)C)=N\Oc1nc(C)cc(C)n1	-1.12
S=c1[nH]nc(COc2ccccc2)n1-c1ccccc1	0.195
Cc1ccc(N2C(=O)CN=C2Nc2nc(C)cc(C)n2)cc1	0.73
CCOC(=O)c1nnn2c1nc(N1CCN(c3ccccc3)CC1)c1ccccc12	-2.78
CCOC(=O)C(=O)C1C(=O)Nc2ccccc21 (configuration not stated)	inactive
O=c1c2ccccc2[nH]c(=S)n1CCN1CCC(=C(c2ccc(F)cc2)c2ccc(F)cc2)CC1	8.36 (active)
N#Cc1c(NCCO)ccc([N+](=O)[O-])c1NCCO	-0.904
O=c1[nH]c2cccnc2n1-c1ccc([N+](=O)[O-])cc1	1.09
Cc1cccc(N(C)C(=O)c2cc3c(=O)[nH]c4ccc(C)cc4c3s2)c1	0.185
O=C(NCCCn1ccnc1)C(=O)NCC1OCCN1S(=O)(=O)c1cc(F)ccc1F (configuration not stated)	-0.0662
COc1ccc(OC)c(-n2c(-c3ccn[nH]3)n[nH]c2=S)c1	-0.678
COc1cc(C(=O)Nc2nccs2)cc(OC)c1OC	0.128
O=C(O)c1ccc(NC(=O)c2cn(-c3ccccc3)nc2-c2ccc(Cl)cc2)cc1	-0.953
O=C(NCc1ccco1)C1CCCN1S(=O)(=O)c1ccccc1C(F)(F)F (configuration not stated)	0.797
COc1ccccc1N1CCN(C(=O)CSc2ncnc3c2cnn3-c2ccc(C)c(C)c2)CC1	5.99 (active)

SMILES	B-score of Tl+ flux slope (higher = more flux/activation; lower = inhibition)
CN(C)c1ccc(/C=C/C(=O)c2ccc(O)cc2)cc1[N+](=O)[O-]	-1.51
CCn1c(SCC(=O)Nc2sc(C)c(C)c2C#N)nnc1C1CC1	0.253
O=C(CN1C(=O)COc2ccccc21)Nc1ccc(F)cc1	0.048
CCCc1c(C(=O)O)cnn1-c1ccc(Cl)cc1	-0.00741
COc1ccc(-n2c(C)nc3c(cnn3-c3ccccc3)c2=O)cc1	-0.335
O=C1CC(c2cccc(F)c2)C2=C(CCCC2=O)N1 (configuration not stated)	-0.124
O=C(O)CCC(=O)Nc1nc2ccc([N+](=O)[O-])cc2s1	-0.905
O=C(CCCn1c(SCC(=O)c2ccccc2)nc2ccccc2c1=O)NCC1CCCO1 (configuration not stated)	-0.113
Cc1ccc(/C=N/NC(=S)Nc2cccc(S(=O)(=O)N(C)C)c2)o1	11.8 (active)
CCNC(=S)NNC(=O)Cc1ccccc1	0.737
Cn1nnc(NC(=S)NC(=O)c2ccccc2)n1	0.462
N#CCCCn1c(O)c(N=NC(=O)C(O)c2ccccc2)c2ccccc21 (configuration not stated)	-0.218
Cc1sc2ncnc(Sc3nc4ccccc4s3)c2c1C	2.96 (active)
O=C(NN1C(=O)C2C(C1=O)C1C=CC2C12CC2)c1ccccc1Cl (configuration not stated)	0.716
O=C(CSc1ccc(-c2cccs2)nn1)Nc1ccccc1F	-2.89 (active)
CCn1c(=O)cc(OCC(=O)NCCCN2CCN(c3cccc(Cl)c3)CC2)c2ccccc21	-4.58
CCC(O)CNc1nc(-n2nc(C)cc2C)nc2sc3c(c12)CC(C)(C)OC3 (configuration not stated)	-1.67
Nc1c(C(=O)NCc2ccccc2)nnn1Cc1cccc(Cl)c1	-1.02
O=C(NCCc1ccccc1)Oc1ccc(Cl)cc1	-2.47
COC(=O)c1ccc(S(=O)(=O)N(CCO)Cc2ccccc2)n1C	0.0796
S=c1[nH]nc(-c2cc(-c3ccccc3)n[nH]2)n1/N=C/c1c2ccccc2cc2ccccc12	-1.01
O=C(CSCc1ccccc1)N1CCc2ccccc21	-2.43 (active)
COC(=O)C1=C(C(=O)OC)C(c2cc([N+](=O)[O-])ccc2O)c2sc(=O)[nH]c2S1 (configuration not stated)	-0.169
COC(=O)/C=C(\Oc1ccccc1)C1(O)CCCCC1	0.292
